Assay results as given in PubChem BioAssay AID646 (Vanderbilt High Throughput Screening Facility, 2007).
Screen size: about 1,900 compounds; about 15 (0.8%) were called active. Rule as the data show it: active = luminescence above about 3900; inactive = the rest. Not all results are given here.

Biological target: D(1A) dopamine receptor (Homo sapiens) (UniProt P21728)
Assay: D1 receptor agonism without dopamine, confirmation, mechanism study for D1 allosteric modulator project, cell-based, HEK293 D1, CRE-luciferase, secondary assay 1 (AID 646)
Conditions: no dopamine, at 10 µM, active compounds read high

Sequence of D(1A) dopamine receptor (Homo sapiens) (P21728 whole entry, looked up): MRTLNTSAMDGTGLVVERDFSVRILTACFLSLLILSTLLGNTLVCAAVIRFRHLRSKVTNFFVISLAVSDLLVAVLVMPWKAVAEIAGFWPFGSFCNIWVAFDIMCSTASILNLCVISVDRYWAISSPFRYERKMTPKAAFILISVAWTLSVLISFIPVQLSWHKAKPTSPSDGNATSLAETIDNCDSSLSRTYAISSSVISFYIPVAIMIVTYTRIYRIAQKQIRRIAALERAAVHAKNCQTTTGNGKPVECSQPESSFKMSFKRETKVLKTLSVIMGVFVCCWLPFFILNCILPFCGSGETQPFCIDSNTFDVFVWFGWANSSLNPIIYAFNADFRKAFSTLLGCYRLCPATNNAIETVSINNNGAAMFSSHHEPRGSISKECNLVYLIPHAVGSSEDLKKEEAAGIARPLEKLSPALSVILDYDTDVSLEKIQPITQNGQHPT

Compound | luminescence
CCOc1cc(-c2noc(CCC(=O)N3CCOCC3)n2)ccc1OC | 1180 (inactive)
COC(=O)[C@H](C(C)C)n1c(C)c(C(C)=O)c(C(C)=O)c1C | 1540 (inactive)
N#Cc1nc(Cc2ccccc2)oc1NCCc1ccccc1 | 1730 (inactive)
Cc1cc(C)c2c(n1)nn1c(-n3ccnc3)cc(C)nc21 | 1660 (inactive)
CC1CCN(c2oc(-c3ccccc3F)nc2C#N)CC1 | 1620 (inactive)
Cc1ccc(C2CC(c3cccc(Br)c3)n3nc(N)nc3N2)cc1 (stereo not given) | 1420 (inactive)
COc1cc(NC(=O)N2CCOCC2)cc(OC)c1 | 1580 (inactive)
COc1ccc(NC(=O)C2CCCN(S(=O)(=O)c3cccc4cccnc34)C2)cc1OC (stereo not given) | 1590 (inactive)
CCCc1nc(-c2ccccc2O)n(-c2ccccc2)n1 | 1710 (inactive)
COc1ccc(-c2nn3c(-c4ccccc4)nnc3s2)cc1OC | 1800 (inactive)
O=C(NCc1ccco1)c1cnn2c(C(F)(F)F)cc(-c3ccco3)nc12 | 1560 (inactive)
Cc1nn(-c2ccccc2)c2c1C(=O)NC(=O)C(C)(C)C2 | 1740 (inactive)
COc1ccc(-c2nnc(SCC(=O)NC3CCCCC3)o2)cc1OC | 1800 (inactive)
c1coc(-c2nc3nc4ccccc4n3nc2-c2ccco2)c1 | 1610 (inactive)
CC1(C)Cc2ccccc2-c2nc(CN3CCOCC3)[nH]c(=O)c21 | 1890 (inactive)
CCCCSc1nc2c(c(=O)n1CC)SC(C)C2 (stereo not given) | 1490 (inactive)
CCOC(=O)c1c(NC(=O)CSc2nnc(Cc3csc(N)n3)n2C)sc(C)c1C | 1680 (inactive)
C#CCNc1nc(C(C)C)nc2c1nnn2Cc1ccccc1F | 1600 (inactive)
C/C(=C\C(=O)c1ccccc1)Nc1cccc(O)c1 | 1340 (inactive)
O=S(=O)(c1cccs1)N1CCc2ccccc2C1 | 1530 (inactive)
COc1ccc(CCNC(=O)CCn2c(=O)oc3ccccc32)cc1OC | 1540 (inactive)
COc1ccc(CCN(C)C(=O)C2CCCN(Cc3ccc(OC)c(OC)c3)C2)cc1OC (stereo not given) | 1520 (inactive)

Compound | luminescence
O=C(C1CCC1)N1CCc2cc(S(=O)(=O)NCc3cccnc3)ccc21 | 1680 (inactive)
CCOC(=O)c1c(NC(=O)CSc2nnc(CN3CCOCC3)n2C)sc2c1CCCC2 | 1870 (inactive)
CCSc1ncnc2c(C#N)c3n(c12)CCCCC3 | 1840 (inactive)
N#Cc1nc(N)nc(N(c2ccccc2)c2ccccc2)n1 | 1620 (inactive)
COc1ncnc2c1N=C1CC(C)(C)CC(N)=C1S2 | 1620 (inactive)
N#CCCN1CCN(S(=O)(=O)c2ccc(S(=O)(=O)NC3CCCCC3)cc2)CC1 | 1130 (inactive)
c1ccc(COc2nsnc2N2CCOCC2)cc1 | 1550 (inactive)
CCc1cc(=O)oc2cc(OCC(=O)N3CCCc4ccccc43)ccc12 | 1680 (inactive)
Cn1c(/C(C#N)=C2/CCCCCN2)nc2ccccc21 | 1800 (inactive)
COc1ccc(Nc2oc(-c3ccccc3Cl)nc2C#N)cc1 | 1750 (inactive)
CCOc1cc(C(=O)N2CCc3cc(OC)c(OC)cc3C2)ccc1OC(F)F | 2710 (inactive)
CCOc1ccc(Nc2oc(Cc3ccccc3)nc2C#N)cc1 | 1910 (inactive)
CCOc1ccccc1C1CC(c2ccccc2)Nc2nc(N)nn21 (stereo not given) | 1700 (inactive)
Cc1cc(C(F)(F)F)nn1-c1nc(-c2ccco2)cc(C(F)(F)F)n1 | 1710 (inactive)
c1ccc(-c2nnc3n2NC(c2ccc4c(c2)OCO4)S3)cc1 (stereo not given) | 1610 (inactive)
CCOC(=O)c1cc2n(c1C)-c1ccccc1C2=O | 1720 (inactive)
CCSc1nc(C)nc2c1oc1ccccc12 | 1590 (inactive)
CCCc1nc(N)nc2c1C(=O)CC(C)(C)C2 | 1560 (inactive)
CCOc1ccc(Cn2c(SCCCCC#N)nc3c2c(=O)n(C)c(=O)n3C)cc1OCC | 1460 (inactive)
CC1CCN(c2nc3c(c(=O)[nH]c(=O)n3C)n2CCCc2ccccc2)CC1 | 1410 (inactive)
Cc1ccc(-c2nn(-c3ccccc3)cc2CN(Cc2ccccc2)C(=O)CCC(=O)O)o1 | 1420 (inactive)
CC(C)n1c(C(O)c2ccccc2)nc2ccccc21 (stereo not given) | 1600 (inactive)

Compound | luminescence
CCCn1c(=O)c2[nH]c(C3CCCC3)nc2n(CCC)c1=O | 1560 (inactive)
Nc1ccc(S(=O)(=O)NC(=O)c2ccccc2)cc1 | 1560 (inactive)
O=c1cc(-c2ccccc2)nc(N2CCCCC2)[nH]1 | 1600 (inactive)
COC(=O)c1ccccc1NC(=O)C1CCN(S(=O)(=O)c2cc(OC)ccc2OC)CC1 | 1480 (inactive)
Cn1c(=O)c2cn(-c3cccc4ccccc34)cc2n(C)c1=O | 1650 (inactive)
COc1ccc(-n2c(Cc3cccn3C)nnc2SCC(=O)Nc2cc(C)cc(C)c2)cc1 | 1500 (inactive)
COc1ccc(CCNC(=O)c2cc3sccc3n2C)cc1OC | 1640 (inactive)
COc1ccc(-c2nnn(Cc3nc(N)nc(N4CCCCC4)n3)n2)cc1 | 1520 (inactive)
CN1CCN(CC(O)COCc2ccc3c(c2)OCO3)CC1 (stereo not given) | 1670 (inactive)
COc1ncnc2sc3c(c12)CCCC3 | 1600 (inactive)
CC(C)C1C2=C(CC(C)(C)CC2=O)ON1c1ccccc1 (stereo not given) | 1810 (inactive)
COC(=O)C(C)C1Sc2ccccc2NC1=O (stereo not given) | 1730 (inactive)
N#Cc1c(N)sc2c1CCN(C(=O)OCc1ccccc1)C2 | 1760 (inactive)
CC(=O)OC(C)C[N+](C)(C)C (stereo not given) | 1390 (inactive)
O=C(CSc1nnc2scc(-c3ccc(F)cc3)n12)NCc1ccco1 | 1730 (inactive)
COc1ccc(CCNc2ncnc3nc[nH]c23)cc1OC | 1540 (inactive)
CCOc1ccc2[nH]c(=O)c(C(c3nnnn3CCOC)N3CCOCC3)cc2c1 (stereo not given) | 1550 (inactive)
N#CCSc1nc2ccccc2c(=O)n1-c1ccccc1 | 1780 (inactive)
COC(=O)C1=C(C)NC2=C(C(=O)c3ccccc32)C1c1ccc(-c2ccc(C(=O)O)cc2)o1 (stereo not given) | 1810 (inactive)
CCn1cc(C(=O)NCC2COc3ccccc3O2)c2cc(OC)c(OC)cc2c1=O (stereo not given) | 1710 (inactive)
C/C(Cl)=C\Cn1c(Nc2cccc(C)c2)nc2c1c(=O)n(C)c(=O)n2C | 1690 (inactive)
